# Shown are actives, neighbours in structure and some others; about 19% of the full set was active somewhere.
# IL1B secr inh: blocks inflammasome-driven IL-1 beta release; THP-1 LPS/ATP IL-1B secretion, AlphaLISA, 16 h; active compounds read low; activity change, % at 57.5 µM; 4.7% of 360,000 active; in the data active = activity change below about -50%; inconclusive = mostly about -30% to -49%
#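 THP-1 cells pretreated 1 hr with compounds (up to 57.5 uM final), then stimulated with LPS (250 ng/mL final) plus ATP (1.25 mM final); secreted IL-1B measured by AlphaLISA after 16 hr, decreased signal indicating inhibition.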
# HT1080NT lethal: kills 2HG-producing HT-1080-NT fibrosarcoma cells | HT-1080-NT fibrosarcoma viability, CellTiter-Glo ATP luminescence, 48 h | 1.6% of 360,000 active | Potency, µM (series often up to 46.1 µM), inactives show at the top dose activity, negative = less viability, usual class: cytotoxic;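 also: NT is the 2HG producing partner of a matched IDH1 knockdown line; potency is read from the fitted curve at half-maximal effect; 0% = DMSO-treated cells and -100% = media-only wells without cells; nearly all actives have a fitted effect of over 55% in size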
#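 750 cells/well, RPMI + 5% FBS; 2 h settle, compound pin-transfer, 48 h at 37 degrees C. CellTiter-Glo 10 min RT, luminescence. Normalized to DMSO and media-only wells.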
# HT1080 IDH1KD tx: toxicity to HT-1080 IDH1 knockdown cells (counter line); Potency, µM (doses to about 46.1 µM), without a hit: top-dose activity, negative = toxicity, hits mostly cytotoxic; 2% of 360,000 active; HT-1080 IDH1 knockdown viability, ATP luminescence, 48 h;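 also: potency is read from the fitted curve at half-maximal effect; 0% = DMSO wells and -100% = cell-free medium wells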
#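 In this qHTS, HT-1080 cells depleted of IDH1 are exposed for 48 h at 37 °C to compound titrations. Toxicity is scored from CellTiter-Glo luminescence, with DMSO as full viability and medium alone as none.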
# TDP1 cell noCPT: qHTS for Inhibitors of human tyrosyl-DNA phosphodiesterase 1 (TDP1): qHTS in cells in absence of CPT; DT40 Tdp1-/- hTDP1 cells, no CPT, ATP luminescence, 48 h; Potency, µM (doses to about 46.2 µM), for the others: top-dose activity change, negative = growth inhibition, hits mostly inhibitors; 15% of 420,000 active; AID 686978, 2013; also: potency is read from the fitted curve at half-maximal effect; nearly all actives have a fitted effect of over 55% in size
#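 Seeded 400 DT40-hTDP1 cells/well (vehicle DMSO, no 20 nM CPT); pinned compounds; ≥48 hr at 37 °C; CellTiter-Glo luminescence as viability measure.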
# DT40 TDP1 CPT: DT40-hTDP1 cell growth loss with CPT; 12% of 420,000 active; chicken DT40 Tdp1-/-;hTDP1 cells + 20 nM CPT, ATP luminescence, 48 h; AID 686979; Potency, µM (doses to about 46.2 µM), inactives show top-dose activity change, negative = growth inhibition, actives largely listed as inhibitors; also: potency is read from the fitted curve at half-maximal effect; nearly all actives have a fitted effect of over 55% in size
#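 Chicken DT40 Tdp1-/- cells complemented with human TDP1, 400 cells/well, exposed to compounds plus 20 nM camptothecin for at least 48 h at 37 C; viability read as ATP content by CellTiter-Glo luminescence.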
# uPA surface inh: cell surface uPA generation inhibition; cell surface uPA generation assay, qHTS; Potency, µM (series often up to 38.3 µM), inactives show at the top dose activity change, negative = inhibition, hits mostly inhibitors; 0.31% of 330,000 active; AID 540303; active = well fitted inhibition curve with a large enough effect; inconclusive = small, poorly fitted or top-dose-only effect; inactive = no such curve, though single readings can be large or run the other way; tested in mouse RAW 264.7 cells; also: potency is read from the fitted curve at half-maximal effect; nearly all actives have a fitted effect of over 55% in size
# * marks the source's active call; other numbers are inactive results; u = inconclusive; x = not tested or not shown. Unless noted, calls follow the shape of the dose curve; as a rule, active = well fitted curve in the direction sought with a large enough effect; inconclusive = small, poorly fitted or top-dose-only effect, or another doubt; inactive = no such curve, though single readings can be large; an effect the other way counts as inactive or inconclusive. Unless noted, % is scaled to controls: 0 for no effect and ±100 for the full control effect.
SMILES,IL1B secr inh,HT1080NT lethal,HT1080 IDH1KD tx,TDP1 cell noCPT,DT40 TDP1 CPT,uPA surface inh
Cc1ccccc1NC(=O)N(O)C1(C#N)CCCCC1,6,13%,16%,5%,0%,6%
CC(=O)c1ccc(N2CCN(S(=O)(=O)c3ccc4[nH]c5c(c4c3)CCCC5)CC2)cc1,x,x,x,26µM*,u,x
C/C(=N\Nc1nc(C)c(C)s1)c1ccc([N+](=O)[O-])cc1,-88*,21µM*,16µM*,21µM*,u,-4%
CC(C)(C)c1oc(C(=O)O)cc1CN1CCOCC1,14,25%,14%,-16%,3%,2%
COC(=O)c1ccc(/C=C2\Oc3ccccc3NC2=O)cc1,-53*,8%,6%,3%,-13%,3%
Cc1cccc(C(=O)NNc2ncnc3c2cnn3-c2ccc(C)c(Cl)c2)c1,x,x,x,0%,-21%,x
O=C(Cc1cccc(C(F)(F)F)c1)Nc1cccc(S(=O)(=O)N2CCCC2)c1,2,-1%,3%,u,16µM*,-7%
CC(=O)Nc1cc(-c2cccc(C(=O)NCCN(C)C)c2)cn2c(-c3ccc(S(C)(=O)=O)cc3)cnc12,-17,4%,2%,-29%,5%,x
CCCCSCCCNC(=O)c1cn(C)c2ccc(S(=O)(=O)N3CCCCC3)cc2c1=O,x,x,x,-17%,-10%,x
Cc1cc(NC(=O)c2cc(-c3ccco3)on2)nn1Cc1ccc(Cl)cc1,8,-28%,-14%,26µM*,21µM*,-15%
CCOC(=O)c1c(C)[nH]c(C(=O)N/N=C\c2ccccc2O)c1C,29,7.3µM*,5.8µM*,3.7µM*,4.1µM*,u
CCOc1ccccc1CN1CCC(n2nccc2NC(=O)C2CCCC2)CC1,-9,3%,2%,-1%,-1%,-1%
O=C(CCN1C(=O)COc2ccccc21)NCCCN1CCN(c2ccccc2F)CC1,-3,0%,-13%,u,18µM*,-4%
O=C(C1=C[C@H](C2CCCCC2)C[C@H](OCc2ccc(CO)cc2)O1)N1CCN(Cc2ccccc2)CC1,0,u,u,18µM*,18µM*,u
COCCCNc1ccn2nc(-c3ccc(OCc4ccccc4)cc3)cc2n1,20,9%,u,u,16µM*,x
Cc1ccccc1Nc1c(-c2cc(Br)ccc2F)nc2ccccn12,x,x,x,-27%,-25%,x
O=C(Cn1c(O)c(N=NC(=O)c2ccncc2)c2ccccc21)Nc1ccccc1,-2,14%,23%,-11%,-16%,3%
CN1CCN(c2ncc3nc(-c4cn(C)c5ccccc45)c(=O)n(C)c3n2)CC1,x,x,x,23µM*,23µM*,x
CN(C)c1ccc(-c2nccc(NCc3ccccc3)n2)cc1,x,x,x,16µM*,u,x
O=C(CSc1ncnc2scc(-c3ccc(F)cc3)c12)c1ccc2c(c1)OCCO2,-27,0%,-1%,18µM*,21µM*,3%
CCOc1cc(/C=N/Nc2cccc(C(=O)O)c2)ccc1OC(=O)c1ccccc1,6,-19%,-16%,u,7%,0%
Cc1cc(C)n(CC(O)Cn2c3ccccc3c3ccccc32)c(=O)n1 (stereo not drawn),u,4%,-19%,u,-29%,14%
O=C(Cn1nc(N2CCN(c3ccccc3)CC2)ccc1=O)NCc1ccccc1F,x,x,x,u,-26%,x
O=C(Nc1ccc(N2CCOCC2)cc1)c1csc([C@@H]2C[C@H](O)[C@@H](CO)O2)n1,17,9%,-1%,-19%,-14%,x
